From the supplement of paper PMC3334620
The full ranking holds about 33,000 sequences; the median of “E-score (-0.5 to 0.5)” is about -0.035, and the highest 2% start at about 0.34. The sample holds the highest values, similar sequences and a random draw of the others, so the mix is not that of the screen.

molecular target: T1, Mot3 (UniProt P54785); assay: PBM E-score (8-mer binding enrichment) (E-score (-0.5 to 0.5)); higher = stronger / more preferred TF binding; conditions: protein concentration: 200 nM; construct: GST-full length
T1 sequence: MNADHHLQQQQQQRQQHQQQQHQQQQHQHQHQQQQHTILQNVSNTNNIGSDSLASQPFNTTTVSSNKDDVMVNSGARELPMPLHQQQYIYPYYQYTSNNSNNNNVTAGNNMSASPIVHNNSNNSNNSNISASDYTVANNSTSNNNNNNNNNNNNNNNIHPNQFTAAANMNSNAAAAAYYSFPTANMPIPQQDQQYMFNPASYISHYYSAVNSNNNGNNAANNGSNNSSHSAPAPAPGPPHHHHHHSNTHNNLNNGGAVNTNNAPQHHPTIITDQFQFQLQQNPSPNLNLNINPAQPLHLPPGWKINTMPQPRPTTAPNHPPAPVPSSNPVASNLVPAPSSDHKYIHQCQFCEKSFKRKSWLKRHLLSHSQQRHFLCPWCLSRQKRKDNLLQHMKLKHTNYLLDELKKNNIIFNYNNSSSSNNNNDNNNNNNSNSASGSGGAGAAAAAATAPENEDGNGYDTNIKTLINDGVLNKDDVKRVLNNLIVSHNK
Procedure: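 Universal 'all 10-mer' protein binding microarrays (Agilent AMADID 015681) probed with GST-tagged S. cerevisiae TFs (full-length or DBD) made by in vitro transcription/translation (PURExpress), about 100-200 nM. Bound TF was detected with fluorescent anti-GST. Each ungapped 8-mer (which stands for itself and its reverse complement) is scored by the PBM enrichment score (E-score), a modified Wilcoxon-Mann-Whitney statistic from -0.5 to +0.5, computed with the Universal PBM Analysis Suite. Scale: above 0.35 generally sequence-specific binding.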

| Sequence | PBM E-score |
| --- | --- |
| AGTATCGA | 0.122 |
| AAAAGGAA | 0.36 |
| GGGAAACA | -0.036 |
| TGGAACCA | -0.133 |
| GGACGCTA | -0.206 |
| ATGGAAAG | 0.0416 |
| AGAAGGAA | 0.382 |
| ATCAGGAC | -0.157 |
| CTCGTGTC | 0.184 |
| AGTGTCAA | -0.0255 |
| GCCAAAGA | -0.0826 |
| GTTCTGGA | 0.0443 |
| CATCAGGG | -0.0517 |
| CACGGATG | 0.0568 |
| CTCGATAC | 0.24 |
| AATAGGAA | 0.415 |
| CCACAAGG | 0.094 |
| GTACACAA | 0.323 |
| AACCATCT | -0.143 |
| TATGGCAA | -0.0849 |
| CATATGTA | 0.318 |
| AAATATAC | 0.0863 |
| CTAGGCAA | 0.474 |
| ACACGTTA | 0.345 |
| AAACGTGC | 0.118 |

| Sequence | PBM E-score |
| --- | --- |
| CGGCACCG | -0.0283 |
| ACCATGTC | 0.223 |
| CAAAGGAA | 0.415 |
| AAAAGGCG | 0.278 |
| ATGGATTG | 0.0625 |
| TGGCAACA | 0.118 |
| CTGTGTTA | 0.334 |
| AGTGCCAG | -0.0756 |
| ATGGGGAG | -0.135 |
| CGCAGGAC | -0.0456 |
| CGGAACAC | 0.0144 |
| GTAGGAAC | 0.457 |
| CAGTGTTA | 0.212 |
| ATGTTAAA | 0.392 |
| AAGGTACG | 0.436 |
| CGGTACGA | -0.155 |
| CTTAGCCC | -0.079 |
| ATGCGTGG | -0.214 |
| TGCAGACA | 0.0246 |
| TCTTTACA | 0.389 |
| AATTTCCC | -0.164 |
| AGGCTCCG | 0.223 |
| TGAGGAAA | 0.0921 |
| ATGTAGAG | 0.252 |
| TGTTAAAA | 0.343 |

| Sequence | PBM E-score |
| --- | --- |
| GAAGGGAA | -0.213 |
| ACTATGTG | 0.0709 |
| ATCAACAG | 0.0788 |
| ACGGTACT | -0.207 |
| CCTTTACG | 0.172 |
| GCTTATCC | -0.179 |
| GAGGAACA | 0.176 |
| GTCGCAAA | 0.0742 |
| CGAAGGAG | -0.225 |
| ACTACACG | 0.386 |
| ACGGCGTG | 0.0736 |
| CGTGTCAG | 0.223 |
| CTTGTAAA | 0.378 |
| ACATGAAT | 0.294 |
| CAGGTACC | 0.434 |
| ATACAGAT | 0.0248 |
| CCGATCAC | -0.0956 |
| TGTAAACA | 0.387 |
| AAGACGCA | -0.0452 |
| AATTTTAT | 0.0903 |
| CCGTAATA | 0.121 |
| AAGCAAGC | -0.162 |
| TATGTCAA | 0.363 |
| CTTCCCTA | -0.206 |
| ATTGCCTC | 0.331 |

| Sequence | PBM E-score |
| --- | --- |
| TATTACAA | 0.297 |
| TGACTAAA | 0.0227 |
| AGCATCCT | -0.268 |
| ACACCTTG | 0.193 |
| AGTTAACA | 0.279 |
| AGTTACGA | 0.138 |
| TGCCTCCA | 0.404 |
| ACCGTGTA | 0.397 |
| CGCTCAAG | -0.0197 |
| ACAACAAT | 0.182 |
| GGGTACGA | -0.148 |
| CCCAACGA | -0.0748 |
| AGTGGGAT | -0.0984 |
| GCATGTCA | 0.26 |
| GGATTACA | 0.371 |
| AGTGCCGG | 0.0259 |
| AACCTGTG | 0.357 |
| AGCCTCCA | -0.369 |
| AGTATCCA | -0.198 |
| GATGACGC | 0.0115 |
| ACTTTCCC | 0.0581 |
| CGAAGGCG | 0.193 |
| GGGTAAAA | 0.112 |
| AGCGTGAA | -0.0361 |
| ATGTAACG | 0.268 |

| Sequence | PBM E-score |
| --- | --- |
| AAAGCGTG | 0.0569 |
| ACGTGTAT | 0.356 |
| GAACCATC | -0.0773 |
| AGGCAACT | 0.484 |
| GGAGGCCC | -0.266 |
| ACATGTTG | 0.368 |
| ACACGTGT | 0.363 |
| GTGATCGA | 0.11 |
| CACCAGGA | -0.104 |
| GCACTCCC | -0.112 |
| CTTACACA | 0.3 |
| CGTGCCGC | -0.111 |
| CGCACGAC | -0.0534 |
| GTCATTCA | -0.067 |
| GGCAGGGA | -0.158 |
| GCAGGTAC | 0.452 |
| AGGCATCC | 0.384 |
| CACGTGTA | 0.383 |
| CCAAAGGC | 0.145 |
| ACAGGAGG | -0.0434 |
| CTGTAAAC | 0.295 |
| AGTTGGAC | 0.0582 |
| CTTTCCTC | 0.0989 |
| AGGCAAGA | 0.477 |
| CCTAGGAC | -0.0674 |

| Sequence | PBM E-score |
| --- | --- |
| AATCTACA | 0.349 |
| CGATCGCG | -0.102 |
| CGCGTGTC | 0.196 |
| CGATTACG | 0.123 |
| AAACATGG | 0.222 |
| CTAGCACC | -0.0791 |
| AAACAGCG | 0.0286 |
| GAATCTAA | -0.0012 |
| GCTGGACC | -0.332 |
| CCATCAGG | -0.179 |
| CACACACG | 0.159 |
| GTGAGCCA | -0.12 |
| AGGAAGCC | -0.161 |
| CCAGGCCC | -0.101 |
| CTGTAGAA | 0.191 |
| CCTATTGA | 0.124 |
| ACACGGTA | 0.34 |
| GCATTCTA | 0.0333 |
| CGGAAATC | -0.109 |
| AGGCCTCA | -0.247 |
| CTTGCCGA | -0.0816 |
| ATAGGATA | 0.00177 |
| GCCGTGCC | 0.346 |
| GTGCCCAA | 0.392 |
| TAAGGCAA | 0.472 |

| Sequence | PBM E-score |
| --- | --- |
| CTTACGCA | 0.301 |
| CAGCACTA | -0.113 |
| TTAGGGAA | 0.0178 |
| CGTGTTAA | 0.418 |
| CACGTGAA | 0.183 |
| CCTGTAAC | 0.295 |
| GCTACAGC | -0.167 |
| ATTAACAC | 0.384 |
| ACACCTGT | 0.193 |
| TATCTTAA | 0.153 |
| ATACACAT | 0.3 |
| TCAGGCCA | -0.0359 |
| CTTCAAGC | -0.0397 |
| CCCTAGTC | -0.163 |
| CAATTACA | 0.378 |
| TATTTACA | 0.386 |
| ACAGTAGT | -0.0747 |
| CTTTTACC | 0.141 |
| AGATTACA | 0.354 |
| ATAAGTTA | 0.213 |
| AGTACCTC | -0.107 |
| GAGAAGGC | 0.258 |
| AAATACAA | 0.281 |
| CCAGGGTA | -0.153 |
| AAGCAACT | -0.0233 |
